Laboratory results: PubChem BioAssay
Active and inactive are the calls of the source. How the calls were made is not given here.

Each compound was assayed against Pantothenate synthetase (Mycobacterium tuberculosis (strain ATCC 25618 / H37Rv)) (UniProt P9WIL5) (assay: Recombinant Mtb pantothenate synthetase (PanC) inhibitors, coupled enzyme, confirmatory (AID 375;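 further: 0% = full reaction with vehicle and 100% = no enzyme background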)). Conditions: coupled enzyme assay; at 10 µM, stronger effect = higher value.
Sequence of Pantothenate synthetase (Mycobacterium tuberculosis (strain ATCC 25618 / H37Rv)) (P9WIL5 whole entry, looked up): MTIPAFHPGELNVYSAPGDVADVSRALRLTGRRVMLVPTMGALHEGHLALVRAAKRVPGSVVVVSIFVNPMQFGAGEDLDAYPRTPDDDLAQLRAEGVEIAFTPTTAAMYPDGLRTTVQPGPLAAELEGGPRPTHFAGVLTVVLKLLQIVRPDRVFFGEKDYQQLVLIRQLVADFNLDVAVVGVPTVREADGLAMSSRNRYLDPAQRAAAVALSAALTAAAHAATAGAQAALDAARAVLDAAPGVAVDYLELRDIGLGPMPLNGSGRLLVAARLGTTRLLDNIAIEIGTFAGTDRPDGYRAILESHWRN
`COc1ccc(Cl)cc1NC(=O)c1oc(C)nc1C` was tested, and the inhibition was 4% (inactive).
In the case of `Cc1ccc2cc3cc(C(=O)NCCN4CCOCC4)oc3nc2c1`, the inhibition is reported as 4% (inactive).
With `COc1cccc(OC)c1C(=O)N1CCN(S(=O)(=O)c2ccccc2)CC1` the inhibition was 0% (inactive).
`CC(C)(C)n1ncc2c(=O)n(CC(=O)NCc3ccco3)cnc21` was tested, and the inhibition was 11% (inactive).
With `CCSc1ncc(C#N)c(=O)[nH]1` the inhibition was 0% (inactive).
With `O=C(CC(SCCO)c1ccc2c(c1)OCO2)c1ccco1` (stereo not given) the inhibition was 0% (inactive).
With `Cc1noc(C)c1S(=O)(=O)N1CCC(C(=O)N2CCN(Cc3ccc4c(c3)OCO4)CC2)CC1` the inhibition was 0% (inactive).
For `COc1ccc(CN(Cc2nc3ccccc3c(=O)[nH]2)C(=O)NC2CCCCC2)cc1`, the inhibition was 5% (inactive).
`Cc1cc(NC(=O)CS(=O)(=O)c2cn(Cc3ccccc3Cl)c3ccccc23)no1` was tested, and the inhibition was 9% (inactive).
In the case of `O=c1c2ccccc2c(C=Nc2ccc(Cl)cn2)c(O)n1-c1cc(Cl)ccc1N1CCOCC1`, the inhibition is reported as 4% (inactive).
`O=c1c2ccccc2nc2n1CCN2` was tested, and the inhibition was 0% (inactive).
`COc1cc(NC(=O)c2ccco2)c(OC)cc1NC(=O)CCC(=O)Nc1cc(C)cc(C)c1` was tested, and the inhibition was 8% (inactive).
For `C[C@]12C[C@H](O)[C@H]3[C@@H](CCC4=CC(=O)CC[C@@]43C)[C@@H]1CC[C@@H]2C(=O)CO`, the inhibition was 0% (inactive).
For `O=C(N1CCCCCC1)N1CCN(C(=O)N2CCOCC2)CC1`, the inhibition was 0% (inactive).
For `Cc1ccc(S(=O)(=O)N2CCC(C(=O)N3CCC[C@H]3C(=O)NCc3ccccc3)CC2)cc1`, the inhibition was 0% (inactive).
In the case of `Cc1c(C)c2ccc(OC3CCCCC3=O)cc2oc1=O` (stereo not given), the inhibition is reported as 2% (inactive).
In the case of `Cn1nc(-c2ccc(N3CCCCC3)c(NC(=O)c3ccco3)c2)c2ccccc2c1=O`, the inhibition is reported as 0% (inactive).
`CC1CC(C)CN(c2nc3c(c(=O)[nH]c(=O)n3C)n2CCCSc2nc3ccccc3s2)C1` (stereo not given) was tested, and the inhibition was 7% (inactive).
In the case of `CCc1ccccc1-n1c(SCC(=O)N2CCCC2)nnc1-c1ccccn1`, the inhibition is reported as 0% (inactive).
With `Cc1nc2sc(C(c3cccs3)N3CCC(C(N)=O)CC3)c(O)n2n1` (stereo not given) the inhibition was 2% (inactive).
`COc1ccc(Nc2ncc3c(n2)CC(c2ccc(OC)cc2)CC3=O)cc1` (stereo not given) was tested, and the inhibition was 3% (inactive).
`O=C(NCCC1=CCCCC1)C1CCN(C(=O)Nc2ccccc2)CC1` was tested, and the inhibition was 0% (inactive).
In the case of `COCCSc1ccccc1C(=O)Nc1cc(C)on1`, the inhibition is reported as 5% (inactive).
With `COCCNC(=O)CCCCCN1C(=O)CCC1=O` the inhibition was 7% (inactive).
With `CC(C)COc1ccc(C(=O)OCCN2CCOCC2)cc1` the inhibition was 1% (inactive).
In the case of `CC(C)C[C@H](NC(=O)Nc1cccc(C(F)(F)F)c1)C(=O)O`, the inhibition is reported as 0% (inactive).
With `CCCCC(=O)O[C@]1(C(=O)CO)CC[C@H]2[C@@H]3CCC4=CC(=O)CC[C@]4(C)[C@H]3[C@@H](O)C[C@@]21C` the inhibition was 10% (inactive).
With `CN1CCCN(C(=O)c2cc(=O)[nH]c3ccccc23)c2nc3ccccc3nc21` the inhibition was 0% (inactive).
`O=C(NCN1CCCCC1)c1cnccn1` was tested, and the inhibition was 0% (inactive).
For `O=C(NCc1ccco1)C1CCN(S(=O)(=O)N2CCC3(CC2)OCCO3)CC1`, the inhibition was 0% (inactive).
With `CCS(=O)(=O)c1nc2ccccc2n1Cc1ccccc1Cl` the inhibition was 1% (inactive).
`COc1ccc(-c2ccc(Nc3ccc(S(=O)(=O)N4CCCC4)cc3)nn2)cc1OC` was tested, and the inhibition was 11% (inactive).
In the case of `CCOC(=O)c1sc(C)c2c1NC(C)(c1cccs1)NC2=O` (stereo not given), the inhibition is reported as 4% (inactive).
In the case of `CC1(c2ccc(Cl)cc2)NC(=O)N(CC(=O)NC(=O)NCc2ccco2)C1=O` (stereo not given), the inhibition is reported as 1% (inactive).
In the case of `O=C(CSc1ccc(Cl)cc1)OCc1nnc(-c2ccccc2)o1`, the inhibition is reported as 1% (inactive).
With `CCCn1c(=O)[nH]c(=O)c2[nH]cnc21` the inhibition was 0% (inactive).
`C=CCNC(=O)c1ccc(Cl)cc1Cl` was tested, and the inhibition was 0% (inactive).
For `COC(=O)c1onc(C(=O)c2ccccc2)c1C(=O)OC`, the inhibition was 0% (inactive).
In the case of `O=C(NCc1cccs1)c1cc2c(s1)CS(=O)(=O)C2`, the inhibition is reported as 1% (inactive).
`CCOC(=O)c1ccc2nc(NC(NC(C)=O)(C(=O)OC)C(F)(F)F)sc2c1` (stereo not given) was tested, and the inhibition was 2% (inactive).
